Assay outcomes: PubChem, National Center for Advancing Translational Sciences (NCATS)
IDH1 R132H inh: blocks human mutant IDH1 R132H enzyme | AID 602179 | O75874 | Potency, µM (series often up to 76.6 µM), hits mostly inhibitors | IDH1-R132H enzyme, NADPH consumption, diaphorase/resazurin fluorescence | 390,000 compounds, 0.093% hits; also: nearly all actives have a fitted effect of over 65% in size
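IDH1-R132H (0.5 ug/mL) preincubated 30 min with compound, then NADPH (0.016 mM) and alpha-KG (2 mM) added; 80 min at RT, pH 7.5. Remaining NADPH coupled via diaphorase/resazurin to fluorescence (540/590 nm); concentration-response curves normalized to no-enzyme control.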
Mito fusion yeast: mitochondrial division inhibition or fusion activation; S. cerevisiae fusion-defective mutant growth rescue, CellTiterGlo 48 h; Potency, µM (series often up to 46.1 µM), hits mostly activators; 320,000 compounds, 0.23% hits; AID 485298; also: nearly all actives have a fitted effect of over 45% in size
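Read-out: ATP-based luminescence (CellTiterGlo, 10 min ambient) reporting growth of fusion-defective ts yeast after 48 hours at 37C on glycerol/ethanol YPEG medium in the presence of compound.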
ClpP mod: qHTS Assay for Activators of ClpP. ATP-dependent Clp protease proteolytic subunit (Bacillus subtilis (strain 168)), P80244. purified B. subtilis ClpP, FRET peptide cleavage, 20 min. Potency, µM (top dose mostly 57.5 µM). 340,000 compounds, 1.9% hits. AID 651965, 2013; active = well fitted falling curve with a large enough effect; inconclusive = small, poorly fitted or top-dose-only effect; inactive = no such curve, though single readings can be large or run the other way; also: the source files actives as falling curves though it sought activators and does not explain the sign; nearly all actives have a fitted effect of over 65% in size
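Buffer: 100 mM Tris/HCl pH8, 100 mM KCl, 0.05% low protease BSA, 2.5% glycerol, 0.01% Tween-20. ClpP 10 microg/mL final; 20 min RT; delta FRET normalized to ADEP and DMSO controls.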
RGS4 inhibitor: inhibitors of human regulator of G protein signaling 4 | P49798 | Transcreener GDP fluorescence polarization, RGS4-accelerated GTP hydrolysis | Potency, µM (top dose mostly 114 µM), actives largely listed as inhibitors | 390,000 compounds, 0.039% hits | AID 504845; also: nearly all actives have a fitted effect of over 75% in size
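MLSMR compounds (23 nl, pin-transferred) preincubated 10 min at room temperature with a 500nM (2x) first reagent, then RGS4 at 900nM (2x) plus Transcreener GDP mix added; fluorescence polarization (620/688 nm) read before and after 90 min at 30 °C.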
ASM inhibitor: blocks human secretory acid sphingomyelinase | P17405 | placental ASM, HMU-PC fluorogenic substrate, 60 min | Potency, µM (series often up to 57.5 µM), usual class: inhibitors | 340,000 compounds, 0.006% hits | AID 504937
Target sequence (P17405 47-631 limits assumed): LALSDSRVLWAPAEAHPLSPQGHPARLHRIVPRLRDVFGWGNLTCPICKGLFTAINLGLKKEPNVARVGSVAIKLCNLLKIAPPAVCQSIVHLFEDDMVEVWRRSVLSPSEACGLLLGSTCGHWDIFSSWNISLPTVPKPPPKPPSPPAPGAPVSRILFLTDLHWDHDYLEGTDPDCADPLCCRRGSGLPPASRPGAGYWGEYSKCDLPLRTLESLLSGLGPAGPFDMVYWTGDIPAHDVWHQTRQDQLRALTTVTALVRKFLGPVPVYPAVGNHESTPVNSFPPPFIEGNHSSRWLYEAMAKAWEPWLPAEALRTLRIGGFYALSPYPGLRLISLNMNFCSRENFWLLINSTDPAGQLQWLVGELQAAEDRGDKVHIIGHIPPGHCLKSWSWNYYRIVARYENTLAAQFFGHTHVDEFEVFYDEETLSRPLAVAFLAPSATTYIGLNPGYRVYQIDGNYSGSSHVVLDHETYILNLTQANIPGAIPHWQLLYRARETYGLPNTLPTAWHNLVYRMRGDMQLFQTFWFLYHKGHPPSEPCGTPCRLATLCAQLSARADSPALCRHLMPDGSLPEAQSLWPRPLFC
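Fluorescence read-out (Ex 386 nm, Em 447 nm) after stopping the reaction at pH 10. Enzyme: ASM from human placenta; substrate HMU-PC0, 9 uM final; 60 min, 37 °C. Compound preincubation 10 min, ambient temperature.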
LDHA inh: blocks human lactate dehydrogenase A | P00338 | activity change, % (values are at about 110 or 230 µM) | AID 1347041 | 480,000 compounds, 0.15% hits | purified LDHA, NADH/diaphorase-resazurin fluorescence; hits give low values; in the data active = activity change below about -30%; inconclusive = mostly about -25% to -30%
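Human LDH5 (2 nM) was incubated with 0.06 mM NADH and 0.2 mM pyruvate for 5 min at room temperature in Tris pH 7.4. Remaining NADH was coupled through diaphorase/resazurin, and resorufin fluorescence was read at 0 and 20 min.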
Of the large screens only hits and unclear results are named; the others gave an inactive call; ! = not active in a repeat. The full list was thinned out, with hits kept by preference. Unless noted, calls follow the shape of the dose curve; as a rule, active = well fitted curve in the direction sought with a large enough effect; inconclusive = small, poorly fitted or top-dose-only effect, or another doubt; inactive = no such curve, though single readings can be large; an effect the other way counts as inactive or inconclusive.

COc1ccc(Oc2c(C)oc3cc(OCC(=O)Nc4ccccc4F)ccc3c2=O)cc1	none (no result: IDH1 R132H inh, Mito fusion yeast, ClpP mod, RGS4 inhibitor, ASM inhibitor)
O=C(CNCCN1CCOCC1)Nc1ccccc1Sc1ccccc1	LDHA inh -31.2 (no result: ClpP mod)
Nc1ccc2oc(-c3ccccn3)nc2c1	none
O=C(Nc1cccn(Cc2ccccc2)c1=O)NC1CCCCC1	ClpP mod 20µM
CS(=O)(=O)Nc1ccccc1C(=O)Nc1ccccc1Cl	none
Cc1onc(-c2c(F)cccc2Cl)c1C(=O)Nc1nnc(C(C)C)s1	none (no result: IDH1 R132H inh, Mito fusion yeast, ClpP mod, RGS4 inhibitor, ASM inhibitor)
Cc1c(C(=O)OC(C)C(C)C[N+](C)(C)C)oc2ccccc12 (stereo not given)	ClpP mod 28.2µM, LDHA inh inconclusive
O=C(OCCn1cncn1)c1cc2ccccc2oc1=O	ClpP mod 28.2µM
CCOc1cc(C)c(S(=O)(=O)NCC(C)O)cc1C (stereo not given)	none (no result: IDH1 R132H inh, Mito fusion yeast, ClpP mod, RGS4 inhibitor, ASM inhibitor)
Cc1cc(=O)oc2c1ccc1oc(/C(=N/O)c3ccccc3)c(C)c12	Mito fusion yeast inconclusive, ClpP mod inconclusive
N=c1c2c(ncn1-c1ccccc1)Oc1ccc3ccccc3c1C2c1ccc2c(c1)CCO2 (stereo not given)	none (no result: IDH1 R132H inh, Mito fusion yeast, ClpP mod, RGS4 inhibitor, ASM inhibitor)
Cc1ccc(-c2cc(C(=O)N(C)CCC#N)c3ccccc3n2)cc1	none (no result: IDH1 R132H inh, Mito fusion yeast, ClpP mod, RGS4 inhibitor, ASM inhibitor)
O=C(O)c1ccc(Cl)c(S(=O)(=O)Nc2ccccc2C(=O)Nc2ccc(Cl)cc2)c1	LDHA inh -37.9 (no result: ClpP mod)
CN(CCC#N)Cc1ccsc1	none (no result: IDH1 R132H inh, Mito fusion yeast, ClpP mod, RGS4 inhibitor, ASM inhibitor)
COc1ccc(C=C(c2ccc(OC)cc2)c2ccc(OC)cc2)cc1	ClpP mod 32µM
Cc1ccc(S(=O)(=O)c2cn(Cc3ccccc3)c3cc(N4CCCC4)c(F)cc3c2=O)cc1	ClpP mod inconclusive (no result: Mito fusion yeast, ASM inhibitor)
CC1CC(C)(C)CC2(C1)NC(=S)N(c1ccccc1)N2 (stereo not given)	ClpP mod 16µM, RGS4 inhibitor inconclusive
C=CCN(c1ccccc1)S(=O)(=O)c1cccc(C(=O)NCC2CCCO2)c1 (stereo not given)	ClpP mod 28µM
Nc1ccc2oc3ccccc3c2c1	ClpP mod 18µM
Cc1ccc(CNC(=O)CC(C)S(=O)(=O)c2ccc3c(c2)CCN3C(=O)C2CC2)cc1 (stereo not given)	none (no result: IDH1 R132H inh, Mito fusion yeast, ClpP mod, RGS4 inhibitor, ASM inhibitor)
O=C(Nc1ccccc1)C(Sc1cccc[n+]1[O-])c1ccccc1 (stereo not given)	none (no result: IDH1 R132H inh, Mito fusion yeast, ClpP mod, RGS4 inhibitor, ASM inhibitor)
O=C(N/N=C/c1ccc2cccc(OCc3ccccc3)c2n1)c1ccc(Br)cc1	ClpP mod 3.98µM
COc1cc2c(cc1OC)CN(C(=O)c1sccc1C)CC2	ClpP mod 28.2µM
COC(=O)CCSc1nc(N2CCOCC2)c2c(c1C#N)CC(C)(C)OC2	none (no result: ClpP mod)
CC(=O)Nc1nc2n(n1)C(c1ccc(Cl)cc1)C=C(C)N2 (stereo not given)	ClpP mod 3.16µM
COc1ccc(Cl)cc1Nc1ncnc2sc(C)c(S(=O)(=O)N3CCC(C)CC3)c12	ClpP mod 32µM
C=CCn1c(C(=O)NCCCOC)cc2cc(S(=O)(=O)N(C)C)ccc21	none (no result: IDH1 R132H inh, Mito fusion yeast, ClpP mod, RGS4 inhibitor, ASM inhibitor)
COc1ccc(Cn2c(SCc3ccc(C(=O)NCc4cccs4)cc3)nc3cccnc32)cc1	ClpP mod 28µM (no result: Mito fusion yeast, ASM inhibitor)
COc1ccc(-c2[nH]nc3oc(=O)cc(C)c23)cc1	ClpP mod inconclusive
O=C(NCc1cccs1)c1cc(-c2ccncc2)nc2ccccc12	none (no result: IDH1 R132H inh, Mito fusion yeast, ClpP mod, RGS4 inhibitor, ASM inhibitor)
COC(=O)c1ccc(C2C3=C(CC(C)(C)CC3=O)Nc3cc4c(cc32)OCO4)cc1 (stereo not given)	none (no result: IDH1 R132H inh, Mito fusion yeast, ClpP mod, RGS4 inhibitor, ASM inhibitor)
O=C1c2cccc3cccc(c23)C(=O)N1CC1CCN(S(=O)(=O)c2ccccc2)CC1	none (no result: Mito fusion yeast, ClpP mod)
Cc1ccnc2ccc(-c3nc4ccccc4o3)cc12	ClpP mod 35µM!
Cc1c(C#N)c2ncnc(-c3ccccc3)c2n1-c1ccccc1	ClpP mod 35.5µM
O=C(Nc1nc(-c2ccco2)cs1)c1ccccc1Br	none (no result: IDH1 R132H inh, Mito fusion yeast, ClpP mod, RGS4 inhibitor, ASM inhibitor)
CC1=CC(C)C(/C=N/NC(N)=S)C(C)C1 (stereo not given)	none (no result: IDH1 R132H inh, Mito fusion yeast, ClpP mod, RGS4 inhibitor, ASM inhibitor)
Cc1nc2ccn(Cc3cccnc3)c(=O)c2cc1C(=O)NCc1ccc(Cl)cc1	ClpP mod 12.6µM (no result: Mito fusion yeast, ASM inhibitor)
Cc1ccc(-n2c(SCC(=O)NCc3ccc(F)cc3)nc3c([nH]c4ccccc43)c2=O)cc1	ClpP mod 32µM (no result: Mito fusion yeast, ASM inhibitor)
Cc1ccc2c(c1)c1ncnc(N3CCC4(CC3)OCCO4)c1n2C	none (no result: IDH1 R132H inh, ClpP mod, RGS4 inhibitor, ASM inhibitor, LDHA inh)
